Values without a mark were called inactive. Results filed as inconclusive are left out. Active and inactive are the calls of the source. Unless noted, the call rests on the fitted dose curve.

The nature of test [1]: Nuclear factor erythroid 2-related factor 2/antioxidant responsive element (Nrf2/ARE) small molecule agonists: qHTS cell viability counter screen in human keratinocytes (AID 1919968; active means well fitted curve in the direction sought with a large enough effect in the repeat runs; an effect the other way counts as inactive or inconclusive; further: nearly all actives have a fitted effect of over 55% in size; further: potency means the concentration at half of the fitted maximal effect). The essentials: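 CellTiter-Fluor fluorescence, read 1 h after reagent, gave viability in the same wells as the ARE-luciferase assay. KeratinoSens cells (1,500/well) had 23 h compound exposure at 37 C/5% CO2 following 5 h plating.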

Test [2] is described as follows: Nuclear factor erythroid 2-related factor 2/antioxidant responsive element (Nrf2/ARE) small molecule agonists: luciferase reporter gene qHTS assay in human keratinocytes (AID 1919969). Further: nearly all actives have a fitted effect of over 35% in size.
The target in test [3] is Gonadotropin-releasing hormone receptor (Homo sapiens) (UniProt P30968). Put plainly: Human gonadotropin-releasing hormone receptor (GnRHR) small molecule agonists, calcium flux assay in GnRHR-HEK293 cells (AID 1920063). Further: nearly all actives have a fitted effect of over 35% in size. The essentials:
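Agonist mode: compounds at 15 concentrations, in triplicate, went onto calcium dye-loaded GnRHR-HEK293 cells. Intracellular calcium was then followed as 480/540 nm fluorescence at 1 s intervals over 3 min.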

The target in test [4] is KiSS-1 receptor (Homo sapiens) (UniProt Q969F8). Nature of the test: Human kisspeptin (KISS1R) small molecule agonists, calcium flux assay in KISS1R-HEK293 cells (AID 1920064; active means well fitted curve in the direction sought with a large enough effect in the repeat runs; an effect the other way counts as inactive or inconclusive). The essentials: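 Agonist mode: intracellular calcium rise tracked at 1 s intervals over 3 min (480/540 nm) immediately after compound addition to dye-loaded KISS1R-HEK293 stable cells. Each compound tested at 15 concentrations in triplicate.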
Background: Calcium assays in cells follow changes in intracellular calcium, usually with a dye or a luminescent sensor.

A short description of test [5]: G protein-coupled receptor (GPCR) small molecule agonists, calcium flux assay: HEK293 wild type cell line counter screen (AID 1920065). The essentials: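 Calcium flux counter screen: compound added in agonist mode at 15 concentrations in triplicate to dye-loaded parental HEK293 cells. Fluorescence (480/540) read kinetically for 3 min; ATP served as positive control.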

Test [6] is described as follows: p53 small molecule agonists, cell-based qHTS assay with rat liver microsomes (AID 1963578). The essentials:
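Quantitative HTS of the Tox21 10K library: p53RE-bla cells, rat liver microsomes plus NADPH at 0.5 mg/mL final each, 16 h at 37 C, beta-lactamase fluorescence detection.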
(In general: In qHTS, concentration-response curves come from the screen itself.)

A short description of test [7]: p53 small molecule agonists, cell-based qHTS assay with human liver microsomes: qHTS cell viability counter screen (AID 1963579). Further: nearly all actives have a fitted effect of over 45% in size. Further: potency means the concentration at half of the fitted maximal effect. The gist of the method: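 Viability of p53RE-bla cells is measured as CellTiter-Glo luminescence following a 16 h, 37 C incubation with compound, liver microsomes from human donors and NADPH.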
The nature of test [8]: p53 small molecule agonists, cell-based qHTS assay: qHTS cell viability counter screen (AID 1963581). Further: nearly all actives have a fitted effect of over 45% in size. Further: potency means the concentration at half of the fitted maximal effect. The essentials:
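Counter screen read by CellTiter-Glo luminescence (ATP content, 30 min at room temperature), run in the same wells as the beta-lactamase reporter read. HCT-116 p53RE-bla cells saw compounds for 16 h at 37 C.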

Test [9] in a line: p53 small molecule agonists, cell-based qHTS assay (AID 1963582; active means well fitted activation curve with a large enough effect in the signal ratio in the repeat runs, not every such curve was filed as active; the % refers to the signal ratio). The essentials: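 Read-out is beta-lactamase FRET fluorescence after 2 h at room temperature with LiveBLAzer B/G substrate. p53 response element-bla cells were treated 16 h at 37 C with compounds in DMSO, added 5 h after seeding.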
For test [10], the target named is 5-hydroxytryptamine receptor 2A (Homo sapiens) (UniProt P28223). Nature of the test: 5-hydroxytryptamine receptor 2A (HTR2A) small molecule agonists, cell-based qHTS assay (AID 1963587). Further: nearly all actives have a fitted effect of over 30% in size. Further: potency means the concentration at half of the fitted maximal effect. The essentials:
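CHO cells stably expressing human HTR2A, plated 18 h, loaded with calcium dye 1 h at 37 C. Agonist mode: compounds added and intracellular calcium fluorescence recorded kinetically for 2 min at 1 sec intervals.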

The target in test [11] is Muscarinic acetylcholine receptor M1 (Homo sapiens) (UniProt P11229). Put plainly: Cholinergic receptor muscarinic 1 (CHRM1) small molecule antagonists, cell-based qHTS assay (AID 1963588). Further: nearly all actives have a fitted effect of over 40% in size. Further: potency means the concentration at half of the fitted maximal effect. The essentials:
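Compounds were tested at 15 concentrations in three independent runs. Dye-loaded CHRM1-CHO cells were exposed 5 min at room temperature before stimulation by acetylcholine added at 50nM. Intracellular calcium was read kinetically on FDSS for 3 min.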

Test [12] shares this target. Nature of the test: Cholinergic receptor muscarinic 1 (CHRM1) small molecule agonists, cell-based qHTS assay (AID 1963589). Further: nearly all actives have a fitted effect of over 35% in size. Further: potency means the concentration at half of the fitted maximal effect. The essentials:
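Agonist-mode calcium-flux screen: compounds at 15 concentrations, three independent runs, were pin-transferred onto dye-loaded human CHRM1-CHO cells. Fluorescence was then recorded kinetically every second over minutes.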

Test [13] in a line: cAMP Responsive Elements (CRE) small molecule agonists, cell-based qHTS assay (AID 1963590). The gist of the method:
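Agonist mode: compound added to CRE-bla HEK 293T cells (2,000/well, 18 h after plating) for 3 h at 37 C/5% CO2. Reporter activity detected via FRET beta-lactamase substrate, 2 h room-temperature loading.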

Test [14] in a line: cAMP Responsive Elements (CRE) small molecule antagonists, cell-based qHTS assay (AID 1963591; active means well fitted inhibition curve with a large enough effect in the signal ratio in the repeat runs, not every such curve was filed as active; the % refers to the signal ratio). The essentials:
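Antagonist mode: compounds are added alongside the adenylyl cyclase activator NKH477 (0.25 uM final) to CRE-bla HEK293T cells for 3 h. LiveBLAzer FRET substrate, 2 h at room temperature, reports bla expression.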

For test [15], the target named is D(2) dopamine receptor (Homo sapiens) (UniProt P14416). Put plainly: Dopamine D2 receptor (DRD2) small molecule agonists, cell-based qHTS assay (AID 1963594). Further: nearly all actives have a fitted effect of over 35% in size. The gist of the method: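 HEK293 cells stably expressing human DRD2, pre-treated with PDE inhibitor Ro20-1724 (0.1 mM final) and compound 10 min at room temperature, then stimulated with NKH477 (200nM […]) for 30 min. cAMP read by HTRF (665/620 nm).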

For test [16] the target is unchanged. Nature of the test: Dopamine D2 receptor (DRD2) small molecule antagonists, cell-based qHTS assay (AID 1963595; active means well fitted inhibition curve with a large enough effect in the signal ratio in the repeat runs, with a control signal flat; the % refers to the signal ratio; further: potency means the concentration at half of the fitted maximal effect). The gist of the method:
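In this cell-based antagonist screen, compounds act for 10 min at room temperature before a 30 min challenge with 12 nM quinpirole and 200 nM NKH477. cAMP is quantified by HTRF competition in DRD2-HEK293 cells containing 0.1 mM Ro20-1724.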

Test [17] can be described thus: p53 small molecule agonists, cell-based qHTS assay with rat liver microsomes: qHTS cell viability counter screen (AID 1963580). Further: nearly all actives have a fitted effect of over 45% in size. Further: potency means the concentration at half of the fitted maximal effect. The gist of the method: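 Cytotoxicity counter screen: intracellular ATP measured by CellTiter-Glo luminescence in the same wells as the beta-lactamase reporter read, on HCT-116 p53RE-bla cells exposed 16 h at 37 C to compounds with rat liver microsomes and NADPH, each 0.5 mg/mL final.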

Test [18] addresses Beta-2 adrenergic receptor (Homo sapiens) (UniProt P07550). Put plainly: Adrenergic beta2 receptor (ADRB2) small molecule antagonists, cell-based qHTS assay (AID 1963592). Further: nearly all actives have a fitted effect of over 50% in size. Further: potency means the concentration at half of the fitted maximal effect. The gist of the method:
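Assay format: CHO-ADRB2 cells, 18-20hr seeding at 37C/5% CO2, then compound plus 1nM isoproterenol agonist mix for 0.5hr RT. Homogeneous time-resolved fluorescence cAMP detection after 1hr, expressed as 665/615 nm ratio.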

Test [19] deals with 5-hydroxytryptamine receptor 2A (Homo sapiens) (UniProt P28223). Put plainly: 5-hydroxytryptamine receptor 2A (HTR2A) small molecule antagonists, cell-based qHTS assay (AID 1963586). Further: nearly all actives have a fitted effect of over 45% in size. Further: potency means the concentration at half of the fitted maximal effect. The essentials: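 CHO cells stably expressing human HTR2A were plated for 18 h at 37 C, then loaded with calcium dye for 1 h. Compounds were preincubated 5 min at room temperature before DOI (4 nM solution) was added. Kinetic fluorescence was read for 3 min.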

Test [20] deals with Beta-2 adrenergic receptor (Homo sapiens) (UniProt P07550). Put plainly: Adrenergic beta2 receptor (ADRB2) small molecule agonists, cell-based qHTS assay (AID 1963593).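 Further: CHO cells stably overexpressing human ADRB2.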 The gist of the method: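 CHO cells stably over-expressing ADRB2 were plated overnight at 37C, then dosed with compounds plus a stimulation mix containing 100uM IBMX and 25uM Ro-20-1724 for 0.5hr at room temperature. cAMP was measured by HTRF competition, 1hr.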
Chain of Beta-2 adrenergic receptor (Homo sapiens) (P07550 whole entry, looked up): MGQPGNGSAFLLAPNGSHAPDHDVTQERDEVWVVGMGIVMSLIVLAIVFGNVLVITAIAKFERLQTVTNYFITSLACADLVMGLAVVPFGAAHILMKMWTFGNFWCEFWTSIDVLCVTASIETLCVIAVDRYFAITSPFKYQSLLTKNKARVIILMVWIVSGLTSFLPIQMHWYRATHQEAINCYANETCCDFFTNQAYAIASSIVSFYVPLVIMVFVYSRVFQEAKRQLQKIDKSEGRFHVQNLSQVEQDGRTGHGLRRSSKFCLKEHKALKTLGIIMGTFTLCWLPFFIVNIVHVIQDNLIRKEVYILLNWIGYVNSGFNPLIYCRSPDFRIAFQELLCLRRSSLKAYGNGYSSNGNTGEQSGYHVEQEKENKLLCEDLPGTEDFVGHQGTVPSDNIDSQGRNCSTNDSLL

Chain of Gonadotropin-releasing hormone receptor (Homo sapiens) (P30968 whole entry, looked up): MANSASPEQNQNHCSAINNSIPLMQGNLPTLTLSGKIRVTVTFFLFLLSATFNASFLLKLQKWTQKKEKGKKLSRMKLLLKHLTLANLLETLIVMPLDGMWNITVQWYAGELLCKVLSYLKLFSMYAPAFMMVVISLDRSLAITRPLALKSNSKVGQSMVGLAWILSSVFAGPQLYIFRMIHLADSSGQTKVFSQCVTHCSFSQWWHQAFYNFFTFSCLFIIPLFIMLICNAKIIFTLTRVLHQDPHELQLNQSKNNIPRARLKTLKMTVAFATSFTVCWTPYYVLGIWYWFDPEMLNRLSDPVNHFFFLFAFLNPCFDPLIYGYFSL
Chain of KiSS-1 receptor (Homo sapiens) (Q969F8 whole entry, looked up): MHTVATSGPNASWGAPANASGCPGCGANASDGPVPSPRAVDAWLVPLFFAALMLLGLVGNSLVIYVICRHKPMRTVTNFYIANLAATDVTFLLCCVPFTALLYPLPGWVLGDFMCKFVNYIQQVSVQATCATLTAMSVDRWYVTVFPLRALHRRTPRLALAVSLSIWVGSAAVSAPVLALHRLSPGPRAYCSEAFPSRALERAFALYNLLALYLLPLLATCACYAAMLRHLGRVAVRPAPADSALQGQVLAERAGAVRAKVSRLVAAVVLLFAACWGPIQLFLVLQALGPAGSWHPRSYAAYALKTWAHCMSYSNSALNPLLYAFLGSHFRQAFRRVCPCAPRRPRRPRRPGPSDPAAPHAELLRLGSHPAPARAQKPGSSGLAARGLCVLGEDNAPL
Chain of Muscarinic acetylcholine receptor M1 (Homo sapiens) (P11229 whole entry, looked up): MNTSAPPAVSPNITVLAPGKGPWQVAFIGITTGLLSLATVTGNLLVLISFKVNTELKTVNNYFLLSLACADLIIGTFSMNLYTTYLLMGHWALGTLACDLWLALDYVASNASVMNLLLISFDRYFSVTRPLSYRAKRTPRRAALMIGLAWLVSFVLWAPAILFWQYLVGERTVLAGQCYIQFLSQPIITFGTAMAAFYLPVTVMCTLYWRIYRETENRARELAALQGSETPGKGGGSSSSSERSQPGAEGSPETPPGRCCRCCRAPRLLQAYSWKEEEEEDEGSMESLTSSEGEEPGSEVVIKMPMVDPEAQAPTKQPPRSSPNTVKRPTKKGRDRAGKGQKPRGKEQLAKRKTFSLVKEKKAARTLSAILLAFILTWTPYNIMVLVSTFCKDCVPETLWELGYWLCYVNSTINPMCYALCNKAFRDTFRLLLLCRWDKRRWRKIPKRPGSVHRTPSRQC
Chain of 5-hydroxytryptamine receptor 2A (Homo sapiens) (P28223 whole entry, looked up): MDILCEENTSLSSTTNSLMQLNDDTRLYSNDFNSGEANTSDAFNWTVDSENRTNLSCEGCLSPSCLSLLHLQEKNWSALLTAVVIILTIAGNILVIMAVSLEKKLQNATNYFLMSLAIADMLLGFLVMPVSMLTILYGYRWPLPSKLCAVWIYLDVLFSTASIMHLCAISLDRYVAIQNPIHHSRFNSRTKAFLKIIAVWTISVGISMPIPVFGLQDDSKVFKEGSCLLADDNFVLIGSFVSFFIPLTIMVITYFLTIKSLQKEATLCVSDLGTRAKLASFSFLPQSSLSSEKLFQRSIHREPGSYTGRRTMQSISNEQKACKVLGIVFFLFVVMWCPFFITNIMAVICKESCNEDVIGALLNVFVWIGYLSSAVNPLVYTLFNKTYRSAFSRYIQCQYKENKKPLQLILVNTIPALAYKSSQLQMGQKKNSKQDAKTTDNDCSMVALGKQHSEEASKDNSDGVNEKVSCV
Chain of D(2) dopamine receptor (Homo sapiens) (P14416 whole entry, looked up): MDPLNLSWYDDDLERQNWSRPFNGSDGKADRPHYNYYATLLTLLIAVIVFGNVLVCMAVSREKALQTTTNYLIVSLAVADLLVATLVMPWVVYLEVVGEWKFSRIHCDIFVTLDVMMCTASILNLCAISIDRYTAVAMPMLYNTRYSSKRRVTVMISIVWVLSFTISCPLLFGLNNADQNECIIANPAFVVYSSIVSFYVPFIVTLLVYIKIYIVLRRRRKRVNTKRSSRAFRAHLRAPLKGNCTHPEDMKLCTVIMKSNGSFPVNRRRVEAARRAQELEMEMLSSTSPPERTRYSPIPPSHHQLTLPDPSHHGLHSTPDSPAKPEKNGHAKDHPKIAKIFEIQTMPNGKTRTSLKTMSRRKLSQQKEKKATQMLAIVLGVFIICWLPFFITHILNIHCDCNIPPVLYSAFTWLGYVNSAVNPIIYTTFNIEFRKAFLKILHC

With `O=[N+]([O-])c1ccc(F)c(Cl)c1`, the Potency result in test [1], in [2], in test [3], in test [6], in test [7] and in [8] was “inactive” throughout. The Potency result in test [9], in test [10], in test [11], in test [12], in test [13] and in test [14] was “inactive” in each case. Further, the Potency result in [15] and in test [16] was “inactive” in each case. Moreover, the outcome in test [4] and in test [5] was inactive.

`O=C1C(CCS(=O)c2ccccc2)C(=O)N(c2ccccc2)N1c1ccccc1` (stereo not given): the Potency entry in [1], in [2], in test [3], in test [6], in test [7] and in test [17] was “inactive” each time. In addition, the Potency result in test [9], in test [13], in test [14], in [18], in [15] and in [16] was “inactive” in each case. Further, the outcome in [4] and in test [5] was inactive.

Take `c1cnc2c(n1)CCCC2`: the Potency result in test [1], in [2], in test [3], in test [6], in test [7] and in test [8] was “inactive” each time. The Potency entry in test [9], in test [19], in test [10], in test [11], in [12] and in test [13] was “inactive” each time. Besides, the Potency result in [14], in test [20] and in test [15] was “inactive” throughout. Besides, the result in test [4] and in test [5] was inactive.

On to `COC(=O)C1=C(C)NC(C)=C(C(=O)OCCN2CCN(C(c3ccccc3)c3ccccc3)CC2)C1c1cccc([N+](=O)[O-])c1` (stereo not given), for which the Potency result in [1], in [2], in [3], in test [6], in test [7] and in test [17] was “inactive” in each case. Also, the Potency entry in test [8], in test [11], in test [12], in test [14], in test [18] and in [20] was “inactive” throughout. Further, the Potency entry in test [16] is “inactive”. Besides, the outcome in [4] and in [5] was inactive. For the same compound, in [19], the Potency is 8.18 µM (active).

Turning to `Fc1ccc([C@@H]2CCNC[C@H]2COc2ccc3c(c2)OCO3)cc1`, the Potency entry in test [1], in test [2], in test [3], in test [6], in test [7] and in test [17] was “inactive” in each case. Further, the Potency result in test [13], in test [14], in [18] and in [16] was “inactive” throughout. The outcome in [4] and in [5] was inactive.

For the compound `NC(=O)COCCN1CCN(C(c2ccccc2)c2ccc(Cl)cc2)CC1` (stereo not given), the Potency entry in [1], in [2], in [3], in test [6], in test [7] and in test [17] was “inactive” in each case. The Potency entry in test [19], in test [10], in test [11], in test [12], in test [13] and in test [14] was “inactive” each time. The Potency result in test [18] and in test [16] was “inactive” throughout. In addition, the outcome in test [4] and in test [5] was inactive.

For `Nc1cccc(S(=O)(=O)O)c1`, the Potency result in test [1], in [2], in test [3], in [6], in test [7] and in test [17] was “inactive” each time. Further, the Potency entry in [9], in test [19], in test [10], in [11], in [12] and in test [13] was “inactive” each time. The Potency entry in [14], in [18], in test [15] and in test [16] was “inactive” in each case. Also, the result in [4] and in test [5] was inactive.

In the case of `Cc1cc(O)c(C(C)(C)C)cc1Sc1cc(C(C)(C)C)c(O)cc1C`, the Potency is 13.7 µM (active) in test [1]; 9.11 µM (active) in [7]; 20.4 µM (active) in test [17]; 5.75 µM (active) in test [8]; 43.6 µM (active) in test [10]; 26.5 µM (active) in test [11]. The Potency in [12] is 48.9 µM (active); in test [18], 27.3 µM (active); in [16], 21.6 µM (active). In addition, the Potency entry in test [2], in test [3], in [6], in [19] and in test [15] was “inactive” each time. The result in test [4] and in test [5] was inactive.

The values are drawn from PubChem BioAssay (Tox21).
